MCF10A rereplic = DNA re-replication induction in MCF 10a cells; MCF 10A DNA re-replication, Hoechst nuclear intensity, 48 h; Potency, µM (series often up to 46.1 µM), for the others: at the highest dose activity, positive = re-replication, most hits filed as activators; 350,000 compounds, 2.9% hits; AID 624296; further: % of control where 0% means no effect; nearly all actives have a fitted effect of over 50% in size
KB-3-1 cytotox = KB-3-1 parental cell cytotoxicity; Potency, µM (doses to about 46.1 µM), hits mostly cytotoxic; 400,000 compounds, 1.4% hits; KB-3-1 viability, CellTiter-Glo ATP luminescence, 72 h; further: on the % scale 0 is the no-effect control and ±100 the full control effect; nearly all actives have a fitted effect of over 60% in size
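KB-3-1 parental drug-naive adenocarcinoma cells in DMEM/10% FBS, incubated 72 h at 37 C with pin-transferred compounds across a concentration series. Viability by CellTiter-Glo luminescence; concentration-response curves fitted after normalization.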
HT1080 IDH1KD tx = kills HT-1080 cells with IDH1 knockdown; HT-1080 IDH1 knockdown viability, ATP luminescence, 48 h; Potency, µM (doses to about 46.1 µM), for the others: at the top dose activity, negative = toxicity, actives largely listed as cytotoxic; AID 686971; 360,000 compounds, 2% hits;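 further: 0% = DMSO wells and -100% = cell-free medium wells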
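Knockdown cells (IDH1KD HT-1080) received compounds 2 h after plating at 750 cells/well and were kept 48 h at 37 °C in 5% FBS RPMI. A CellTiter-Glo luminescence read gave % activity for curve fitting.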
KB-V1 MDR tox = kills drug-selected multidrug resistant KB-V1 cells | KB-V1 MDR cells viability, CellTiter-Glo, 72 h | Potency, µM (series often up to 46.1 µM), actives largely listed as cytotoxic | 400,000 compounds, 3.4% hits | AID 1347076; further: on the % scale 0 is the no-effect control and ±100 the full control effect; nearly all actives have a fitted effect of over 60% in size
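Cells of the MDR subline KB-V1 are plated, dosed with compound at multiple concentrations, and incubated 72 h at 37 degrees C; CellTiter-Glo is then added and luminescence read after 10 min.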
HT1080NT lethal = kills 2HG-producing HT-1080-NT fibrosarcoma cells; 360,000 compounds, 1.6% hits; Potency, µM (titrated, usually from 46.1 µM), inactives show top-dose activity, negative = less viability, usual class: cytotoxic; AID 686970; HT-1080-NT fibrosarcoma viability, CellTiter-Glo ATP luminescence, 48 h;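 further: NT is the 2HG producing partner of a matched IDH1 knockdown line; 0% = DMSO-treated cells and -100% = media-only wells without cells; nearly all actives have a fitted effect of over 55% in size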
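Luminescent CellTiter-Glo readout after 48 hours of compound exposure at 37 degrees C defined viability of HT-1080-NT cells. Activity was normalized to DMSO wells and cell-free media wells; concentration-response curves were fitted and assigned curve classes.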
SW480 rereplic = DNA re-replication induction in SW480 cells; 340,000 compounds, 1.8% hits; SW480 DNA re-replication, Hoechst DNA content imaging, 48 h; Potency, µM (titrated, usually from 46.1 µM), for the others: top-dose re-replication activation, usual class: activators; further: % of control where 0% means no effect; nearly all actives have a fitted effect of over 55% in size
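DNA re-replication was detected as more nuclei of elevated Hoechst intensity after 48 hr exposure to compound (23 nL pinned per well of 250 cells).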
* marks the source's active call; other numbers are inactive results; i = inactive; ? = inconclusive; nt = no result shown; ! = repeats disagree; [ ] = another dose, or the depositor's remark. Shown are actives, neighbours in structure and some others; about 7.9% of the full set was active somewhere. The call rests on the fitted dose curve; in most records, active means well fitted curve in the direction sought with a large enough effect; inconclusive means small, poorly fitted or top-dose-only effect, or another doubt; inactive means no such curve, though single readings can be large; an effect the other way counts as inactive or inconclusive. Potency means the concentration at half of the fitted maximal effect.

SMILES | MCF10A rereplic | KB-3-1 cytotox | HT1080 IDH1KD tx | KB-V1 MDR tox | HT1080NT lethal | SW480 rereplic
CCOc1cc(C(=S)N2CCCCC2)ccc1OS(=O)(=O)c1ccc(Br)cc1 | ? | ? | -1% | 4.1µM* | -21% | 8%
CN(C)c1ccc(NC(=O)c2ccc3c(c2)nnn3C)cc1 | ? | i | 23% | i | 14% | 16µM*
Cc1cc(NC(=O)CSc2ccccc2)no1 | 0% | i | -2% | i | -6% | -13%
Cc1cc(NC(=O)CSc2nnc(-c3ccoc3C)o2)no1 | 24% | i | 6.3µM* | i | 11µM* | 21µM*
Cc1[nH]n2c(=O)cc(-c3ccc([N+](=O)[O-])cc3)nc2c1-c1ccccc1 | ? | ? | 16µM* | i | 16µM* | ?
Brc1ccc2c(c1)C(c1cccs1)=NNC(c1cccnc1)=N2 | 3% | i | -3% | 21µM* | -2% | -3%
Cc1ccccc1Cn1cc(NC(=O)c2cc3nc(-c4ccco4)cc(C(F)(F)F)n3n2)cn1 | 14% | i | -19% | i | -22% | 0%
CCCCn1c(=NC(=O)c2ccc3c(c2)OCO3)c(C#N)cc2c(=O)n3cccc(C)c3nc21 | ? | ? | 4%[9.24 µM] | ? | 4% | ?
Cc1cc2c(cc(C(=O)NCCCN3CCOCC3)n2Cc2ccc(Cl)cc2)o1 | 23µM* | i | -25% | i | ? | 18µM*
CC1Cc2ccccc2N1C(=O)COC(=O)c1ccc(N(C)C)cc1 (centres undefined) | -5% | i | -4% | ? | 5% | -3%
CCSc1ccccc1C(=O)Nc1ccc(S(=O)(=O)NC(C)=O)cc1 | 8% | i | 8% | ? | 17% | 4%
OC(c1cc(Cl)cc(Cl)c1)c1ncc(-c2ccccc2F)[nH]1 (centres undefined) | nt | i | ? | i | ? | nt
Cc1ccc(-c2nc3cc(NS(=O)(=O)c4ccc(C)cc4)ccc3o2)cc1 | ? | i | ? | i | ? | ?
CN(C)c1nc(Nc2ccc(F)cc2)nc(Oc2ccc(F)cc2)n1 | 1% | i | -17% | i | -16% | 4%
COC(=O)c1sccc1-c1ccc(C(=O)Nc2cccc(Cl)c2)o1 | ? | i | -7% | 16µM* | -6% | 6%
Oc1ccc(CN2CCCc3ccccc32)c2cccnc12 | 20% | 23µM* | ? | ? | -28% | 11%
CN1CCC[C@@H]1Cc1c[nH]c2ccc(CCS(=O)(=O)c3ccccc3)cc12 | 2% | nt | nt | nt | nt | 3%
CC(Sc1nnc(-c2ccccc2)n1C)C(=O)NCc1ccco1 (centres undefined) | nt | i | nt | i | nt | nt
CCN(CC)c1ccc(/C=C/c2nccc3ccccc23)cc1 | nt | i | nt | i | nt | nt
CC(C)C(=O)OCC(=O)[C@@]12OC(C3CCCCC3)O[C@@H]1CC1C3CCC4=CC(=O)C=C[C@]4(C)C3[C@@H](O)C[C@@]12C (some centres undefined) | ? | nt | nt | nt | nt | 12µM*
COc1ccc(-c2csc(NC(=S)NC(=O)c3ccc4ccccc4c3)n2)cc1OC | ? | ? | 6% | ? | 15% | 15µM*
CCOC(=O)c1cccc(NC(=O)CSc2nc3ccccc3c(=O)n2CC)c1 | 4% | i | -3% | 2.3µM* | 19% | -8%
COc1ccc(C(=O)Nc2cnc(NC(=O)c3cccs3)cc2C)cc1 | 7.3µM* | i | -1% | i | 14% | ?
C=CC1CN(C(=O)OCC(Cl)(Cl)Cl)C2CC3c4ccc(OC)cc4NC3C3CC1C2CO3 (centres undefined) | -3% | i | -21% | ? | -21% | ?
COc1ccc(C2C(=O)N(CCc3ccccc3)CC(=O)N2C2CCCC2)cc1 (centres undefined) | 3% | i | -2% | 3.7µM* | 0% | 1%
SMILES | MCF10A rereplic | KB-3-1 cytotox | HT1080 IDH1KD tx | KB-V1 MDR tox | HT1080NT lethal | SW480 rereplic
CCN(c1ccccc1)S(=O)(=O)c1ccc(C(=O)Nc2nnc(C3CC3)o2)cc1 | 1% | ? | ? | 7.3µM* | ? | ?
CN1CCCN(C(c2ccccc2)c2ccc(Cl)cc2)CC1 (centres undefined) | ? | i | 18µM* | i | 18µM* | ?
CN1/C(=C\C=C(/C#N)C(=O)Nc2ccccc2F)C(C)(C)c2ccccc21 | ? | i | 2% | i | -2% | 17%
CCOc1ccccc1N(C)C(=O)c1cc2c(=O)n(CC)c3ccccc3c2s1 | 3.7µM* | ? | -2% | i | -2% | 18µM*
COc1ccc2c(c1)c1nc3ccccc3nc1n2Cc1ccc(OC)c(OC)c1 | 8.2µM* | i | ? | i | -27% | -3%
COc1ccc(-c2cc(-c3nnc(COC(=O)C4CC4C)o3)c3ccccc3n2)cc1OC (centres undefined) | ? | i | 10% | ? | 4% | 16µM*
CCCCCCCn1c(=O)c(C(=O)OC)c(N)c2ccccc21 | 0% | i | ? | 15µM* | ? | 0%
COc1ccc(-n2cc(CNCc3cnc4ccccn34)c(-c3cccc(F)c3)n2)cc1 | ? | i | 0% | i | ? | 9%
CC(=O)Nc1cc(C(=O)NCc2ccco2)ccc1Sc1ccc(F)cc1 | -12% | i | 6% | ? | 4% | 1%
Cc1ccc(S(=O)(=O)c2nc(-c3ccco3)oc2SCc2ccc(F)cc2)cc1 | nt | i | nt | ? | nt | nt
COc1ccc(N2CCN(S(=O)(=O)c3ccc4oc(=O)c5ncn(C)c5c4c3)CC2)cc1 | nt | i | nt | ? | nt | nt
O=C(COc1ccc(Br)cc1)NCCCNC(=O)c1cccnc1 | 7% | i | 10µM* | i | ? | 49%
CCN(CC)CC(=O)Nc1ccc(-c2nc3cc(NC(=O)CN(CC)CC)ccc3o2)cc1 | -1% | ? | -3% | 18µM* | -3% | -3%
c1ccc(C(c2ccccc2)N2CCN(c3nc4ccccc4n4cnnc34)CC2)cc1 | 7.3µM* | 23µM* | -3% | 9.2µM* | 0% | 2%
CCN(CC)C(=O)CSc1nnc(-c2cc(-c3ccc(Cl)cc3)nc3ccccc23)o1 | 9% | i | 2% | i | 18% | 1%
Cc1cccc(-n2ccc(=O)c(C(=O)Nc3ccc(S(=O)(=O)N4CCOCC4)cc3)n2)c1 | 12% | i | -2% | i | -3% | -32%

Bioassay records (PubChem BioAssay)
